Laboratory results published in PubChem BioAssay.
Activity calls are given as the source filed them. Unless noted, no rule for the calls is given here.

Key:
[1] = anti-His antibody binders, primary screen, artefact control for SMM control protein annotation, biochemical, small-molecule microarray, 635 nm fluorescence (AID 1128); conditions: anti-His Alexa647 antibody binding, higher = more signal;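 also: score merges feature fluorescence with signal-to-noise for each printed compound spot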
[2] = test system: Human papillomavirus type 1a E7 protein (residues 1-88); assay: HPV1a E7 small-molecule binders, primary screen, biochemical, small-molecule microarray, residues 1-88, 635 nm (AID 1129); conditions: small-molecule microarray binding, fluorescence 635 nm; higher = more signal
[3] = biological target: Focal adhesion kinase 1 (Homo sapiens) (UniProt Q05397); assay: small-molecule microarray binders of FAK, primary screen, biochemical, 635/667 nm fluorescence, BSA, DTT (AID 1130); conditions: PTK2 binding, 635 nm fluorescence, higher = more signal;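 also: composite of spot emission at 667 nm and signal to noise over triplicate slides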
[4] = test system: Fibrinogen (Alexa647-labelled); assay: fibrinogen binders on compound microarrays, profiling panel, artefact control for SMM control-protein annotation, biochemical, small-molecule microarray, 635/667 nm fluorescence (AID 1131); conditions: fibrinogen-A647 binding fluorescence, higher = more signal;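 also: z-score merges 667 nm fluorescence with per-spot signal-to-noise over triplicate slides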
[5] = biological target: Follistatin (Homo sapiens) (UniProt P19883); assay: follistatin binders on small-molecule microarrays, primary screen, biochemical, small-molecule microarray, 635/667 nm fluorescence (AID 1132); conditions: FST binding, 635 nm fluorescence, higher = more signal
[6] = biological target: Fibroblast growth factor 2 (Homo sapiens) (UniProt P09038); assay: FGF2 binders on small-molecule microarrays, primary screen, biochemical, small-molecule microarray, 635/667 nm fluorescence (AID 1133); conditions: small-molecule microarray binding, FGF2, fluorescence 635/667; higher = more signal
[7] = mitochondrial membrane potential change in A549 cells, profiling panel, cell-based, JC-1 fluorescence, basal, 24 h, 100 nL (AID 1138); conditions: higher = more signal;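 also: A549 lung adenocarcinoma cells under basal conditions with no added stimulus; test concentration not given here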
Lefty1 = Lefty1 binders on small-molecule microarrays, primary screen, biochemical, small-molecule microarray, 635/667 nm fluorescence (AID 1139); conditions: small-molecule microarray binding, fluorescence 635/667; higher = more signal
[8] = test system: wheat germ agglutinin (Triticum aestivum), Alexa647-labelled; assay: wheat germ agglutinin binders on compound microarrays, profiling panel, artefact control for SMM control-protein annotation, biochemical, small-molecule microarray, 635/667 nm fluorescence (AID 1140); conditions: WGA-A647 binding, 635 nm fluorescence, higher = more signal;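 also: score merges 667 nm feature emission with signal to noise over triplicate slides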
[9] = biological target: Luciferin 4-monooxygenase (Photinus pyralis) (UniProt P08659); assay: firefly luciferase enzyme inhibitors, primary screen, biochemical, luminescence, purified enzyme, 2006 set (AID 1141); conditions: SteadyGlo luminescence, 30 min, higher = more signal, called active from +8 up or from −8 down;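 also: cell-free assay with purified firefly luciferase at 100 ng per well in PBS; test concentration not given here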
[10] = test system: Wnt5a (protein binding on small-molecule microarray); assay: Wnt5a binders on small-molecule microarray, primary screen, biophysical, 635/667 nm fluorescence (AID 1142); conditions: 635 nm fluorescence, higher = more signal;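 also: fluorescence read at 667 nm with signal to noise per printed feature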
[11] = cell viability in Huh7 cells, primary screen, cytotoxicity control for HCV replication inhibitor project, CellTiter-Glo luminescence, basal, 48 h (AID 1143); conditions: Huh7 HCV replicon, higher = more signal, called active from +8 up or from −8 down;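 also: Huh7 hepatoma cells carrying a hepatitis C replication reporter with no stimulus; test concentration not given here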
[12] = P. aeruginosa biofilm formation inhibitors, primary screen, PAO1 strain, BacTiter-Glo luminescence, LB-PBS (AID 1144); conditions: 12 h, higher = more signal
[13] = CREB reporter modulators without forskolin, primary screen, cell-based, PC12, CRE-LacZ reporter, unstimulated (AID 1145); conditions: no forskolin, luminescence, 4.5 h, higher = more signal, called active from +8 up or from −8 down
[14] = CREB reporter modulators under forskolin, primary screen, cell-based, PC12, CRE-LacZ reporter, forskolin-stimulated (AID 1146); conditions: luminescence, 4.5 h, higher = more signal, called active from +8 up or from −8 down;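 also: PC12 cells with 6xCRE LacZ reporter stimulated by forskolin 10 µM; beta-galactosidase reporter signal reflecting CREB driven transcription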
[15] = biological target: Streptavidin (Streptomyces avidinii) (UniProt P22629); assay: streptavidin binders on small-molecule microarray, primary screen, artefact control for SMM compound annotation, biophysical, 635/667 nm fluorescence (AID 1147); conditions: streptavidin binding, higher = more signal;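 also: signal reflects streptavidin binding to arrayed compounds as a control protein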
[16] = small-molecule binders of probe aInhba, primary screen, biochemical, small-molecule microarray, 635/667 nm fluorescence (AID 1148); conditions: higher = more signal;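 also: score merges 667nm spot fluorescence with signal-to-noise for antibody binding to printed compounds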
Torsin-1A (Homo sapiens) [17] = biological target: Torsin-1A (Homo sapiens) (UniProt O14656); assay: torsin A binders from cell lysate, primary screen, small-molecule microarray, wild-type, 635/667 nm (AID 1149); conditions: COS7 hTOR1A-WT lysate, 635 nm fluorescence, higher = more signal
Torsin-1A (Homo sapiens) [18] = biological target: Torsin-1A (Homo sapiens) (UniProt O14656); assay: small-molecule binders of mutant TOR1A in lysate, primary screen, cell lysate, small-molecule microarray, COS7 lysate, 635/667 nm fluorescence (AID 1150); conditions: COS7 hTOR1A mutant lysate, 635 nm fluorescence, higher = more signal;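 also: score pools 667 nm emission and signal to noise measuring lysate protein binding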
[19] = test system: Sonic hedgehog protein (Shh); assay: small-molecule binders of Shh protein, primary screen, biochemical, small-molecule microarray, 635/667 nm fluorescence (AID 1151); conditions: small-molecule microarray binding, 635 nm fluorescence; higher = more signal;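 also: Shh protein binding to compounds spotted on small-molecule microarray slides; score combines spot fluorescence intensity with signal-to-noise across triplicate slides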

Fibroblast growth factor 2 (Homo sapiens), sequence (P09038 whole entry, looked up): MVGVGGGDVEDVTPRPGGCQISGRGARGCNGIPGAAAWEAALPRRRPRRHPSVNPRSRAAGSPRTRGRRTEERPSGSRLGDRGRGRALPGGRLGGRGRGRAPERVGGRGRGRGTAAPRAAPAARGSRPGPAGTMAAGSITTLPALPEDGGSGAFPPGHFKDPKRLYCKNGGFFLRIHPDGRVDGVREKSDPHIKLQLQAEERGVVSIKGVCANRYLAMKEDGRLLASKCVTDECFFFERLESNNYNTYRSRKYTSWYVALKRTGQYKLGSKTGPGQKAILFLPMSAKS
Torsin-1A (Homo sapiens), sequence (O14656 whole entry, looked up): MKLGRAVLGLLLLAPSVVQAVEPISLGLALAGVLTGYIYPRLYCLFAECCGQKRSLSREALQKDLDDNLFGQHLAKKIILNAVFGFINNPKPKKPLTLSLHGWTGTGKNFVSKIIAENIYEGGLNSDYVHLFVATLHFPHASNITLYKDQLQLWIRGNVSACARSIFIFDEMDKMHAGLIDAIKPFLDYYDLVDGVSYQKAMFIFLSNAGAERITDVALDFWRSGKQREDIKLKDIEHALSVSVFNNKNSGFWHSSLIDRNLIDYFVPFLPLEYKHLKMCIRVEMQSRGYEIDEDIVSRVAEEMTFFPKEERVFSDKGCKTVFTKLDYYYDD
Follistatin (Homo sapiens), sequence (P19883 whole entry, looked up): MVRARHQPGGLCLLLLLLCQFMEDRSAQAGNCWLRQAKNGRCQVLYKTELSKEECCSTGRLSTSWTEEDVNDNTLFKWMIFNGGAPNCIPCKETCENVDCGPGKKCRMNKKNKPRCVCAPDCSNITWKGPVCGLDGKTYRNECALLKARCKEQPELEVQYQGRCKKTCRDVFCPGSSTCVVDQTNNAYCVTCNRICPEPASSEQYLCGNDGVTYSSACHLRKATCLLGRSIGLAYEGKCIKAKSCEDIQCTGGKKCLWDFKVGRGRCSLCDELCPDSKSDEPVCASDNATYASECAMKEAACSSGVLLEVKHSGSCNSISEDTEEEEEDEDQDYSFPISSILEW
Focal adhesion kinase 1 (Homo sapiens), sequence (Q05397 whole entry, looked up): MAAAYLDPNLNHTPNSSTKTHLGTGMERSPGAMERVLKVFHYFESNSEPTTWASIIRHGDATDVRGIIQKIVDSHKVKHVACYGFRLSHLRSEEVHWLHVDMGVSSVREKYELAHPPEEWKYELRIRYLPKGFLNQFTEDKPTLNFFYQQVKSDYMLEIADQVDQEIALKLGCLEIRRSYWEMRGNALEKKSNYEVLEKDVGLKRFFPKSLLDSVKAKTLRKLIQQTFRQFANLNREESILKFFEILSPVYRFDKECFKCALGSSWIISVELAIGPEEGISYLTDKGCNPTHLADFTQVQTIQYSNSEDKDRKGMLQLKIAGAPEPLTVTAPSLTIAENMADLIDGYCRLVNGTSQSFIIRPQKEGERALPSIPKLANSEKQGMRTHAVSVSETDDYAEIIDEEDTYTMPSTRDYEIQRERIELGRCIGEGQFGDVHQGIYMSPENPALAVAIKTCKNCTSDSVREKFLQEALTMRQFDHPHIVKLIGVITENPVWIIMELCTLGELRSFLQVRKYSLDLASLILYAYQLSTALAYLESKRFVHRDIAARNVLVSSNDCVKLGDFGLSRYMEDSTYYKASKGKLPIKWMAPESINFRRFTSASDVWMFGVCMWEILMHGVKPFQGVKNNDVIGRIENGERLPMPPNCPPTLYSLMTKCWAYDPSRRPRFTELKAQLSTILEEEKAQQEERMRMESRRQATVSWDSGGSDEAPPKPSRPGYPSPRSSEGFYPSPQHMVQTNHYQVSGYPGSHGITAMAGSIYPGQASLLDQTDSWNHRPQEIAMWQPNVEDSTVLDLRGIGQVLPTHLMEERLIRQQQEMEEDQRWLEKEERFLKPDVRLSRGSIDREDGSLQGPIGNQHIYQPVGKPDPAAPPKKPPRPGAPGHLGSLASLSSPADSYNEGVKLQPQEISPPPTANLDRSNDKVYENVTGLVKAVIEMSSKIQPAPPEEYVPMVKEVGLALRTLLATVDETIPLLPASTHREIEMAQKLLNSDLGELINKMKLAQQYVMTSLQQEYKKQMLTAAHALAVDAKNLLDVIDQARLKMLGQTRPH
Streptavidin (Streptomyces avidinii), sequence (P22629 whole entry, looked up): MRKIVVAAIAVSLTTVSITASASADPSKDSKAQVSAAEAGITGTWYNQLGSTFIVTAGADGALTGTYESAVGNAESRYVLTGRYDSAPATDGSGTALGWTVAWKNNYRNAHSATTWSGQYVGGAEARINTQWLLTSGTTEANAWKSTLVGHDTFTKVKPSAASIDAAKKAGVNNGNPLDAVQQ
Luciferin 4-monooxygenase (Photinus pyralis), sequence (P08659 whole entry, looked up): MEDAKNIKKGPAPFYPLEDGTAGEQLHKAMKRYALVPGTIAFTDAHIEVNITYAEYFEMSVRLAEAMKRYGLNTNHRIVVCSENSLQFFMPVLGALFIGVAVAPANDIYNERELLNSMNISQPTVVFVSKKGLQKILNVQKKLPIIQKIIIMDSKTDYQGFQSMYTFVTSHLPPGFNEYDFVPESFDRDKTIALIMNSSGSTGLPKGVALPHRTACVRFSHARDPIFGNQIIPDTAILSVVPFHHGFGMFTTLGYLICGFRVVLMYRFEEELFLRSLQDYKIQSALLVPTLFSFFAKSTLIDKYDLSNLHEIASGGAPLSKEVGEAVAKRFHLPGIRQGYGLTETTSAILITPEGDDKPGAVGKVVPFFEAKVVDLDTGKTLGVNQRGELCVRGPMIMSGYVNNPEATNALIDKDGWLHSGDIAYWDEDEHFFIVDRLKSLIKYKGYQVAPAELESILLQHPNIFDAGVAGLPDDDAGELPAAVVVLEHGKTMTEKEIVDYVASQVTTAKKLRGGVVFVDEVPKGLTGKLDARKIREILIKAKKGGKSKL

Row | Structure (SMILES) | composite z-score [1] | composite z-score [2] | composite z-score [3] | composite z-score [4] | composite z-score [5] | composite z-score [6] | z-score [7] | composite z-score (Lefty1) | composite z-score [8] | z-score [9] | composite z-score [10] | z-score [11] | z-score [12] | z-score [13] | z-score [14] | composite z-score [15] | composite z-score [16] | composite z-score (Torsin-1A (Homo sapiens) [17]) | composite z-score (Torsin-1A (Homo sapiens) [18]) | composite z-score [19]
1 | CCCCC(=C=CC[C@@H](O)c1cccc(OCCO)c1)C[C@@H](O)COCc1ccccc1 | 0.457 | -0.122 | 0.116 | 0.982 | -0.211 | -0.178 | 0.732 | -0.0843 | 0.498 | -1.88 (inactive) | -0.225 | -2.51 (inactive) | -0.279 (inactive) | 6.81 (inactive) | -0.731 (inactive) | -0.577 | -0.05 | -0.387 | -0.444 | 0.362
2 | CC1(C)OC[C@@]23C=C(Br)[C@@H](C[C@H]12)[C@@]1(CO1)C3=O | 0.424 | 0.62 | 0.139 | 0.149 | 0.369 | 0.122 | 0.582 | 0.439 | 0.0477 | -0.0228 (inactive) | 0.0405 | 0.661 (inactive) | 0.844 (inactive) | 0.494 (inactive) | 0.925 (inactive) | -0.0131 | -0.0331 | 0.667 | 0.483 | 0.474
3 | CCCCC(O)C1C=CC2C(=O)NC(=O)C2N1Nc1ccc(Cl)cc1Cl (stereo not given) | 2.42 | 0.32 | 0.474 | -0.0628 | 0.413 | -0.596 | -1.16 | -0.654 | 0.87 | -1.31 (inactive) | -0.188 | -1.19 (inactive) | -0.441 (inactive) | 0.819 (inactive) | -0.123 (inactive) | 0.27 | 0.166 | -0.58 | 0.571 | -0.614
4 | C=CCNC(=O)[C@H]1[C@@H]2C(=O)O[C@@H](c3ccccc3)[C@@H](c3ccccc3)N2[C@@H](c2ccc(O)cc2)[C@]12C(=O)Nc1ccc(C#CC3=CCCCC3)cc12 | 1.3 | 1.02 | 0.0897 | 0.531 | 0.886 | 0.355 | 0.88 | 0.916 | 0.622 | 0.0736 (inactive) | 0.121 | -3.15 (inactive) | -0.0901 (inactive) | -0.671 (inactive) | 0.21 (inactive) | 1.18 | 0.616 | 1.75 | 0.462 | 2
5 | [N-]=[N+]=NCc1ccccc1C[C@]1(C(=O)N2CCCCC2)N=C(c2ccc(OCCCO)cc2)O[C@H]1c1ccccc1 | 0.582 | 1.1 | 0.425 | 0.714 | 0.351 | 0.182 | 1.17 | -0.599 | 0.762 | 0.09 (inactive) | 0.601 | -5.06 (inactive) | -0.307 (inactive) | -0.0017 (inactive) | -0.964 (inactive) | 0.483 | -0.0471 | 0.81 | 0.139 | -0.655
6 | CO[C@H]1O[C@H](CO)[C@@H](OC(=O)Nc2ccccc2)[C@@H]2OC(=O)[C@H](Cc3ccccc3)C/C=C/C[C@@H](Cc3ccccc3)C(=O)O[C@@H]12 | 2.3 | 1.13 | 0.473 | 0.718 | 1.29 | 1.74 | 2.27 | 1.33 | 0.588 | -0.617 (inactive) | 0.399 | -3.81 (inactive) | -0.805 (inactive) | 0.512 (inactive) | -1.36 (inactive) | 0.564 | -0.0762 | 0.527 | 0.348 | 1.62
